Sfp PPTase inh: qHTS Assay for Inhibitors of Bacillus subtilis Sfp phosphopantetheinyl transferase (PPTase). 4'-phosphopantetheinyl transferase ffp (Bacillus subtilis), Q9F4F7. Biochemical Sfp PPTase activity, qHTS. Potency, µM, most hits filed as inhibitors. hit rate 3.5% among 310,000;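 also: the enzyme is Sfp with the accession as filed and its product quenches rhodamine fluorescence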
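Fluorescence-quenching assay: 15 nM Sfp-PPTase preincubated 15 min at room temperature with compound, then 5 uM rhodamine-CoA and 12.5 uM BHQ-2-labelled YbbR peptide added. Fluorescence (ex 525/em 598 nm) read at start and after 30 min; difference gives rate.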
MmCpn inh: Inhibitors of TCP-1 ring complex (TRiC) of Methanococcus maripaludis (MmCpn): qHTS. Chaperonin Mm-Cpn (Methanococcus maripaludis). purified Mm-Cpn ATPase, ADP Transcreener TR-FRET. Potency, µM (highest dose often 76.9 µM), actives largely listed as inhibitors. hit rate 0.031% among 330,000. AID 504842, 2011; also: nearly all actives have a fitted effect of over 80% in size
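ATPase read-out: TR-FRET ADP immunoassay (anti-ADP Eu cryptate vs ADP-d2), ex 320 nm, em 590/665 nm; signal drops as ADP forms. Enzyme 25 nM, ATP 10 uM, 30 min at 37°C after 10 min compound preincubation.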
PLK1 PBD inh: qHTS for Inhibitors of PLK1-PDB (polo-like kinase 1 - polo-box domain): Primary Screen | Serine/threonine-protein kinase PLK1 (Homo sapiens), P53350 | Plk1 PBD binding of FITC phosphopeptide, fluorescence polarization | Potency, µM, hits mostly inhibitors | hit rate 2.8% among 360,000 | AID 720504, 2013; also: series mostly up to about 57 µM; nearly all actives have a fitted effect of over 65% in size
CCT modulator: High-Throughput Screening for Modulators of Cytosolic Chaperonin Activity. purified chaperonin ATPase assay, HTRF ADP detection, 30 min. activity change, % (no concentration beside the values), hits read low. hit rate 0.3% among 360,000. AID 651819, 2012; in the data active = activity change below about -30%
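TRiC (40 or 20 nM final, by batch activity) in 30 mM Tris pH 7.4, 100 mM KCl, 5 mM MgCl2, 1 mM DTT was treated with compound at 76 uM single dose, then 10 uM ATP, 30 min at 37 °C. ADP was read by HTRF Transcreener.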
VDR inhibitor: Inhibitors of the vitamin D receptor (VDR): qHTS; VDR-SRC2-3 peptide fluorescence polarization, 2 h; hit rate 0.93% among 400,000; Vitamin D3 receptor (Homo sapiens), P11473; Potency, µM, actives largely listed as inhibitors
Target sequence (P11473 whole entry, looked up): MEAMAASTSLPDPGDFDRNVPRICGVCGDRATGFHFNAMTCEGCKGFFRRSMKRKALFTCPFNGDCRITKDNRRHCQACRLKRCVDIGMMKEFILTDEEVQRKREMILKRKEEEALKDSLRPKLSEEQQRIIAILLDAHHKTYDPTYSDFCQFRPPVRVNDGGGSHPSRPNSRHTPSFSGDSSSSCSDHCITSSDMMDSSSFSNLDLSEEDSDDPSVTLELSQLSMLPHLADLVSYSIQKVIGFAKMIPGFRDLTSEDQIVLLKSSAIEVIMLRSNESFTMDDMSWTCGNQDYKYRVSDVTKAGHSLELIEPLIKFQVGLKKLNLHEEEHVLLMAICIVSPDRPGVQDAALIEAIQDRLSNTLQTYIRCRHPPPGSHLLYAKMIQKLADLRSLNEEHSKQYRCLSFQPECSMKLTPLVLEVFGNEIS
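Measured by FP: displacement of SRC2-3 coactivator peptide from VDR by library compounds, following a two-hour ambient incubation.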
G9a block: qHTS Assay for Inhibitors of Histone Lysine Methyltransferase G9a. G9a H3K9 monomethylation, AlphaScreen, 2 h. Potency, µM (top dose mostly 102 µM), usual class: inhibitors. hit rate 8.8% among 350,000; also: nearly all actives have a fitted effect of over 75% in size
Target sequence (Q96KQ7 913-1193 limits assumed): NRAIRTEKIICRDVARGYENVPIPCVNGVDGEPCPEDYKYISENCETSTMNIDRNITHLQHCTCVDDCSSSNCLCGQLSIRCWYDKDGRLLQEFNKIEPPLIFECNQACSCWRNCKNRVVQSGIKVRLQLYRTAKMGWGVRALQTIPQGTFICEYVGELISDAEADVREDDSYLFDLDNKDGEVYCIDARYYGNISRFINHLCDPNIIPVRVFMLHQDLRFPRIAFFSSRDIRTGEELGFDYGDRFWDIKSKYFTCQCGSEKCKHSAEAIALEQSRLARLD
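Step 1: enzyme (final 20 nM) with compound, 15 min RT. Step 2: substrate peptide 500 nM and SAM 20 uM, 2 h RT. Step 3: anti-H3K9me1 antibody and AlphaScreen beads, 10 min, then plate read.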
Numbers stand for hits; – = inactive; ? = inconclusive; · = no result given; [ ] = another dose, or the depositor's remark. Sampled rows, rich in hits. Any-hit rate of the full collection: about 10%. Unless noted, calls follow the shape of the dose curve; as a rule, active = well fitted curve in the direction sought with a large enough effect; inconclusive = small, poorly fitted or top-dose-only effect, or another doubt; inactive = no such curve, though single readings can be large; an effect the other way counts as inactive or inconclusive.

SMILES	Sfp PPTase inh	MmCpn inh	PLK1 PBD inh	CCT modulator	VDR inhibitor	G9a block
Cc1ccc(C)c(-c2cc(C(=O)NNC(=S)NCC(C)C)c3ccccc3n2)c1	–	–	–	–	–	10µM
Cc1ccc(S(=O)(=O)c2ccc(C)cc2)cc1	–	–	–	–	–	–
COc1ccc(N2CCN(C(=O)c3ccc4c(c3)CCN4S(=O)(=O)c3ccccc3)CC2)cc1	–	–	–	–	–	28.2µM
COc1ccc(C(=O)NCCc2cn3ccccc3n2)cc1	–	–	30µM	–	?	–
Cc1ccc(N2CCN(C(=O)CCS(=O)(=O)c3cc4c(cc3Cl)NC(=O)CO4)CC2)c(C)c1	·	·	·	·	–	–
CC(=O)c1cccc(NC(=O)CCNS(=O)(=O)c2cccc(C(C)=O)c2)c1	–	–	–	–	–	–[12.7 µM]
Cc1ccc(C(=O)N(Cc2ccco2)Cc2sccc2C)cc1	·	·	·	·	–	–
CC1CC(C)CN(CC(C)(C)NS(=O)(=O)c2ccccc2)C1 (stereo unspecified)	–	–	–	–	–	8.91µM
O=C(c1ccc(Cl)cc1)c1ccc(CN2C(=O)c3ccccc3C2=O)o1	–	–	–	–	–	–
FC(F)(F)c1ccccc1NC(=S)Nc1cccc2cnccc12	20µM	–	29.9µM	–	–	35.5µM
CN(C)c1ccc(C=c2c3ccccc3n3c2c2ccccc2[n+]3C)cc1	·	·	23.8µM	–	–	·
Cc1cc(C)c2sc(N(Cc3cccnc3)C(=O)CCOc3ccccc3)nc2c1	·	·	·	·	–	–
CO[C@H]1[C@H](O[C@H]2O[C@@H](C)[C@@H](O[C@@H]3C[C@](C)(O)[C@H](O)[C@H](C)O3)[C@@H](N(C)C)[C@@H]2O)[C@@H](CC=O)C[C@@H](C)[C@@H](O[C@H]2CC[C@H](N(C)C)[C@H](C)O2)/C=C\C=C/C[C@@H](C)OC(=O)C[C@H]1O	–	·	·	·	–	–[21.5 µM]
O=C(Nc1ccon1)C1CCN(S(=O)(=O)c2cccs2)CC1	–	–	3.36µM	–	–	–
CCn1c(C(=O)NC2CCC(C)CC2)cc2sccc21 (stereo unspecified)	–	–	–	-80	–	–
Clc1ccc(-c2ncc3ccccn23)cc1	–	–	–	–	–	–
CCOC(=O)COc1ccc(C)cc1C(=O)c1ccn2nc(-c3ccc(F)cc3)cc2n1	·	·	·	·	–	–
COc1cc(OC)c(C(=O)N(Cc2ccco2)Cc2cccs2)cc1OC	·	·	·	·	–	·
COc1ccc(NS(=O)(=O)c2ccc3oc(SC)nc3c2)cc1	50µM	–	21µM	–	–	40µM
c1ccc(-c2csc3nnc(SCc4ccc5c(c4)OCO5)n23)cc1	–	–	21.2µM	–	79.4µM	–
Cc1ccccc1C(=O)N(Cc1ccc(N(C)C)cc1)Cc1ccco1	·	·	·	·	–	12.6µM
CC(C)Oc1ccc(CNC(=O)c2sc3ncccc3c2-n2cccc2)cc1	·	·	·	·	–	–
Cc1cccc(-c2noc(-c3ccc(NC4CCCC4)c([N+](=O)[O-])c3)n2)c1	·	·	·	·	–	–
C/C=C/COC(=O)c1[nH]c2c(c1C)C(=O)CC(c1ccc(N(C)C)cc1)C2 (stereo unspecified)	–	–	–	–	–	35.5µM
CN1CCN(C(=O)c2ccc3c(=O)n(Cc4ccc(Cl)cc4)c(=S)[nH]c3c2)CC1	–	–	–	–	–	45µM
SMILES	Sfp PPTase inh	MmCpn inh	PLK1 PBD inh	CCT modulator	VDR inhibitor	G9a block
COc1cc(C(=O)N2CC(=O)Nc3ccccc32)cc(OC)c1OC	·	·	–	–	·	·
Cc1cc(Br)ccc1NC(=O)CCNS(=O)(=O)c1cccc2nonc12	·	·	·	·	–	–
COc1cc(/C=C(\C#N)C(=O)Nc2nnc(C(F)(F)F)s2)ccc1OCc1ccc(C(F)(F)F)cc1C(F)(F)F	?	·	·	·	?	8.4µM
Cc1nccn1CCOc1ccc(Cl)cc1	–	–	–	–	–	8.91µM
Cc1ccc2c(c1)c1c(c(=O)n(-c3ccccc3C)c(=O)n1Cc1cccc(F)c1)n2C	·	·	·	·	–	–
Cc1cccc2nc(CSc3nc4ccccc4[nH]3)cn12	–	–	–	–	–	–
O=C(NC(=S)Nc1cccc([N+](=O)[O-])c1)c1ccccc1	44.7µM	–	–	–	–	–
CCc1ccc(OCCOCCN2CCN(C)CC2)cc1	?	–	–	–	–	2.82µM
O=C(COc1ccccc1)NCC(c1cccs1)S(=O)(=O)c1ccc(Cl)cc1 (stereo unspecified)	·	·	·	·	–	10µM
CCOC(=O)CSc1nc2ccc(NC(=O)COc3ccccc3C)cc2s1	·	·	·	·	–	–
CCc1ccccc1NC(=O)Cn1nnc(-c2nc(-c3ccncc3)no2)c1N	·	·	·	·	–	7.08µM
CC(=O)NS(=O)(=O)c1ccc(N=NN2CCOCC2)cc1	–	–	–	–	–	–
CCN(CC)S(=O)(=O)c1ccc2c(c1)c(=O)c(C(=O)NCc1ccc(Cl)cc1)cn2C	·	·	·	·	–	–
O=C(/C=C/c1cccs1)N1CCCCC1	–	–	–	–	–	–
COc1cc(C2CC(=O)NC3=C2C(=O)CC(C)(C)C3)ccc1O (stereo unspecified)	–	–	–	–	–	–[12.7 µM]
CCc1nn2c(=O)c(S(=O)(=O)Nc3ccc(C)c(C)c3)c(C)nc2s1	·	·	·	·	–	?
N#C/C(=N\Nc1ccc(Cl)cc1)C(N)=S	–	–	–	–	–	·
N#CC1(NC(=O)COc2cc(F)ccc2[N+](=O)[O-])CCCCC1	·	–	–	–	–	?
O=C(O)CC12CC3CC(C1)CC(n1ncc(NCC4CCCO4)c(Cl)c1=O)(C3)C2 (stereo unspecified)	–	–	–	–	–	56µM
O=C(/C=C/Sc1ccccc1)c1ccc(Cl)cc1	–	–	–	–	56.2µM	–
CCOC(=O)N/N=C1/C[C@@H](O)[C@@H](O)[C@@H]2[C@@H]3C(=O)N(Cc4ccccc4)C(=O)[C@H]3CC[C@H]12	–	·	·	·	·	·
CCn1c(SCC(=O)Nc2ccccc2Br)nnc1-c1cnccn1	–	–	21µM	–	–	·
O=C(CCN1C(=O)/C(=C/c2ccccc2F)SC1=S)Nc1ccccn1	–	–	–	–	–	–
COc1ccc(C(=O)NCc2nnc(SCC(=O)Nc3ccccc3)n2-c2ccccc2)cc1	·	·	·	·	–	–
C=CCn1c(C)cc(-c2csc(NC(=O)CCc3nc4ccccc4c(=O)[nH]3)n2)c1C	·	–	–	–	–	32µM
COc1ccc(S(=O)(=O)N(CCc2ccccc2)CC(=O)Nc2cc(C)ccc2C)cc1	·	·	·	·	–	–
COc1ccc(OC2C(=O)N(c3ccc(F)cc3)C2c2ccc(OC)c(OC)c2)cc1 (stereo unspecified)	–	–	–	–	–	–[12.7 µM]
CCOc1ccc(N2C(=O)CC(Sc3ccccc3C(=O)O)C2=O)c([N+](=O)[O-])c1 (stereo unspecified)	12.6µM	–	26.7µM	–	–	1.41µM
